Holding throughout (test): NCI-60 one-dose screen, 48 h (100 = growth as untreated, 0 = no growth, -100 = all killed)
Holding throughout (conditions): 10 µM unless noted

For test [1], the system named is HCT-15 colon.
Test [2] has as its system HT29 colon.
Test [3] deals with SNB-75 CNS.
In test [4] the test system is SNB-19 CNS.
For test [5], the system named is U251 CNS.
For test [6], the system named is PC-3 prostate.
In test [7] the test system is SK-MEL-5 melanoma.
Test [8] has as its system UACC-62 melanoma.
Test [9] deals with LOX IMVI melanoma.
In test [10] the test system is SK-MEL-28 melanoma.
In test [11] the test system is SK-MEL-2 melanoma.
The test system of test [12] is EKVX NSCLC.
For test [13], the system named is SN12C renal.
The subject of test [14] is UO-31 renal.
The test system of test [15] is TK-10 renal.
Test [16] has as its system ACHN renal.
The subject of test [17] is CAKI-1 renal.
Test [18] relates to CCRF-CEM leukemia.
Test [19] deals with MOLT-4 leukemia.

Results on eight compounds are retold here after PubChem BioAssay (NCI).

About 83,000 compounds went through this panel and 20% of them were active in at least one assay; those are over-represented in the sample as a whole.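 Each cell line was grown in a 96-well plate and treated with one concentration of compound for 48 hours. Values below 10 were considered active.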 Values without a mark were called inactive. Activity calls are given as the source filed them.

For the compound `C/C(=N\NC(=O)CSc1nc2ccccc2c(=O)n1Cc1ccc(S(N)(=O)=O)cc1)c1ccc(F)cc1`, the growth in test [1] is 96.9%; in [2] it was 94.7%; in [3] it was 98.5%; in test [4], 102%; in test [5], 103%; in test [6] it was 102%. Also, the growth was 105% in [7]; 102% in [8]; 97.6% in test [9]; 117% in test [10]; 111% in [11]; 90.9% in [12]. Moreover, the growth in test [13] was 101%; in [14], 84.5%; in test [15] it was 102%; in test [16], 105%; in test [17], 95%; in test [18] it was 106%. The growth in test [19] was 107%.

With `C/C(=N\Nc1cc(C)nc2ccc(Br)cc12)c1ccc([N+](=O)[O-])cc1`, the growth in [1] was 21.7%; in test [2] it was 37.3%; in test [3], 105%; in [4], 75.7%; in test [5], 20%; in [6], 74.8%. In addition, the growth was 92.3% in [7]; 89.6% in test [8]; -29.9% (active) in test [9]; 99.2% in test [10]; 93.1% in test [11]; 78.2% in test [12]. In addition, the growth in test [13] was 60.2%; in test [14] it was 64.4%; in test [15], 115%; in [16], 42.5%; in test [17], 84.6%; in test [18], 13.5%. For the same compound, in test [19], the growth is 53.1%.

For `C=C1C(=O)O[C@H]2[C@H]1CC/C(CNC(=O)CCc1ccc(OC)cc1)=C\CC[C@@]1(C)O[C@@H]21`, the growth in [1] was 37.1%; in test [2], 12.1%; in test [3], 116%; in test [4], 80.3%; in [5] it was 87.9%; in test [6] it was 72.1%. Also, the growth in test [7] was 92.8%; in test [8] it was 47.3%; in test [9] it was 70.3%; in test [10], 59.5%; in test [11], 74.5%; in [12] it was 71.4%. Further, the growth in test [13] was 35.9%; in [14] it was 53%; in test [15] it was 33.5%; in test [16], 31.6%; in [17] it was 38.1%; in [18] it was 4.85% (active). In addition, in test [19], the growth was 67.8%.

For the compound `OCc1cnccc1NCCCOc1ccccc1`, the growth in [1] is 105%; in test [2] it was 102%; in test [3], 99.6%; in test [4] it was 94.9%; in test [5], 98.2%; in [6], 96%. In addition, the growth is 97.1% in [7]; 90.5% in test [8]; 99.4% in test [9]; 109% in test [10]; 107% in test [11]; 105% in test [12]. For the same compound, the growth in test [13] is 94.3%; in test [14] it was 87.9%; in test [15], 92.5%; in test [16] it was 108%; in test [17] it was 95.7%; in test [18], 88.8%. In addition, the growth in test [19] was 96.6%.

With `COc1cc2c(=O)n(CCN(C)C)c3c4cc5c(cc4ccc3c2cc1OC)OCO5`, the growth in test [1] is -13.3% (active); in test [2], 0.585% (active); in [3], 17.8%; in test [4] it was 6.11% (active); in test [5], -4.24% (active); in test [6], 7.26% (active). In addition, the growth in test [7] was -68.7% (active); in [8], -85.6% (active); in test [9] it was -58.3% (active); in test [10] it was -33.9% (active); in test [11] it was -65.1% (active); in [12] it was -1.09% (active). Moreover, the growth in test [13] is -4.74% (active); in test [14], -77.6% (active); in [15] it was -76.2% (active); in test [16], -92.6% (active); in [17], -89.5% (active); in test [18], 2.56% (active). In [19], the growth is 3.91% (active).

`O=S(=O)(NCCCNc1nccc(-c2c(-c3cccc(F)c3)nc3sccn23)n1)c1cccc2ccccc12`: the growth is 18% in test [1]; 1.97% (active) in test [2]; 86.5% in test [3]; 69% in test [4]; 59.1% in [5]; 41.2% in test [6]. Besides, the growth is 31.8% in test [7]; 24.3% in test [8]; 20.9% in test [9]; 77.5% in test [10]; 47.8% in test [11]; 56.1% in test [12]. The growth is 46.9% in [13]; 20% in [14]; 71.7% in test [15]; 34.7% in [16]; 29.1% in test [17]; 38.5% in test [18]. For the same compound, the growth in [19] is 29.3%.

For the compound `C#CCNC(=O)[C@]1(C)CC[C@]2(C)CC[C@@H]3C(=CC[C@H]4[C@@]3(C)CC[C@H]3C(C)(C)C(=O)CC[C@]43C)[C@@H]2C1`, the growth in test [1] was 98%; in test [2], 93.1%; in test [3] it was 102%; in test [4], 102%; in test [5], 99.1%; in test [6] it was 64.6%. Further, the growth in test [7] was 93.3%; in test [8], 83.2%; in [9], 96.2%; in [10], 102%; in [11], 96.2%; in test [12], 100%. Also, the growth is 97.9% in test [13]; 80.5% in [14]; 86.4% in test [15]; 98% in test [16]; 83.1% in [17]; 69.4% in [18]. Further, the growth in test [19] was 93.1%.

For the compound `CCCOc1ccc(/C=N/Nc2cc(C)nc3ccc(Cl)cc23)cc1`, the growth in test [1] was -44.4% (active); in [2] it was -6.94% (active); in [3], 104%; in test [4], 58.6%; in test [5] it was -58.3% (active); in [6], 48.6%. Further, the growth in test [7] is 79.9%; in test [8] it was 88.6%; in test [9] it was -95.7% (active); in test [10], 64.8%; in test [11], 91.4%; in test [12] it was 72.8%. For the same compound, the growth in test [13] was -10.8% (active); in test [14], 7.59% (active); in test [15], 102%; in test [16] it was 23.3%; in [17] it was 74.2%; in [18], 2.96% (active). In addition, the growth in test [19] is -42.5% (active).
